Test results reported in PubChem BioAssay AID1159580 (chemical genetic matrix, 2015).
Out of some 5,500 compounds screened, about 2,000 (36%) were called active. Inconclusive results (about 18%) are left out. Cut-off read from the data, not from the text of the source: active = normalized growth mostly below about 0.91 (no sharp cut-off); inconclusive = no clear call, values can overlap the other calls; inactive = mostly above about 0.92. This is one part of the list.

Assay: chemical genetic growth profiling, strain panel (AID 1159580);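 note: tested at 20 µM; growth read once vehicle control cultures reached saturation at 30 °C; 1 = growth at the plate median or of vehicle wells; lower values mean less growth of the strain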
Settings: growth OD

Measured: normalized growth

Cc1occc(=O)c1O
inactive: S. cerevisiae deletion strains, locus YKL009W, strain mrt4, active compounds read low 1.01 | S. cerevisiae deletion strains, locus YKL068W, active compounds read low 1 | S. cerevisiae deletion strains, locus YKL085W, strain MDH1 (second series), active compounds read low 1 | S. cerevisiae deletion strains, locus YKL085W, strain MDH1, active compounds read low 1 | S. cerevisiae deletion strains, locus YKL160W, strain elf1, active compounds read low 0.962 | S. cerevisiae deletion strains, locus YKR001C, strain vps1, active compounds read low 1.03 | S. cerevisiae deletion strains, locus YKR026C, strain gcn3, active compounds read low 0.97 | S. cerevisiae deletion strains, locus YKR091W, strain srl3, active compounds read low 0.962 | S. cerevisiae deletion strains, locus YLL001W, strain dnm1, active compounds read low 0.96 | S. cerevisiae deletion strains, locus YLL026W, active compounds read low 0.961 | S. cerevisiae deletion strains, locus YLL041C, strain sdh2, active compounds read low 0.977 | S. cerevisiae deletion strains, locus YLR027C, strain aat2, active compounds read low 0.97 | S. cerevisiae deletion strains, locus YLR039C, strain RIC1, active compounds read low 1.01 | S. cerevisiae deletion strains, locus YLR058C, strain SHM2, active compounds read low 1.01 | S. cerevisiae deletion strains, locus YLR102C, strain apc9, active compounds read low 1.01 | S. cerevisiae deletion strains, locus YLR113W, strain HOG1, active compounds read low 1.03 | S. cerevisiae deletion strains, locus YLR221C, strain rsa3, active compounds read low 0.96 | S. cerevisiae deletion strains, locus YLR258W, strain gsy2, active compounds read low 0.973 | S. cerevisiae deletion strains, locus YLR262C, strain YPT6 (second series), active compounds read low 0.964 | S. cerevisiae deletion strains, locus YLR262C, strain YPT6, active compounds read low 1.01 | S. cerevisiae deletion strains, locus YLR268W, strain sec22, active compounds read low 1.01 | S. cerevisiae deletion strains, locus YLR320W, strain mms22, active compounds read low 0.95 | S. cerevisiae deletion strains, locus YLR330W, strain CHS5, active compounds read low 0.999 | S. cerevisiae deletion strains, locus YLR342W, strain FKS1 (second series), active compounds read low 1 | S. cerevisiae deletion strains, locus YLR342W, strain FKS1, active compounds read low 0.974 | S. cerevisiae deletion strains, locus YLR357W, strain rsc2, active compounds read low 0.941 | S. cerevisiae deletion strains, locus YLR370C, strain arc18, active compounds read low 0.98 | S. cerevisiae deletion strains, locus YLR371W, strain rom2, active compounds read low 1.02 | S. cerevisiae deletion strains, locus YLR384C, strain iki3, active compounds read low 0.969 | S. cerevisiae deletion strains, locus YLR418C, strain cdc73, active compounds read low 1.03 | S. cerevisiae deletion strains, locus YML016C, strain PPZ1, active compounds read low 1 | S. cerevisiae deletion strains, locus YML032C, strain rad52, active compounds read low 1.01 | S. cerevisiae deletion strains, locus YML120C, strain ndi1, active compounds read low 0.95 | S. cerevisiae deletion strains, locus YML124C, strain tub3, active compounds read low 1.01 | S. cerevisiae deletion strains, locus YMR058W, strain fet3, active compounds read low 0.971 | S. cerevisiae deletion strains, locus YMR078C, strain ctf18, active compounds read low 1.01 | S. cerevisiae deletion strains, locus YMR125W, strain sto1, active compounds read low 0.935 | S. cerevisiae deletion strains, locus YMR129W, active compounds read low 0.972 | S. cerevisiae deletion strains, locus YMR205C, strain PFK2, active compounds read low 0.948 | S. cerevisiae deletion strains, locus YMR223W, strain ubp8, active compounds read low 0.998 | S. cerevisiae deletion strains, locus YMR231W, strain pep5, active compounds read low 0.976 | S. cerevisiae deletion strains, locus YMR307W, strain GAS1, active compounds read low 0.968 | S. cerevisiae deletion strains, locus YNL067W, strain RPL9B, active compounds read low 1 | S. cerevisiae deletion strains, locus YNL071W, strain lat1, active compounds read low 0.979 | S. cerevisiae deletion strains, locus YNL128W, strain TEP1, active compounds read low 1.03 | S. cerevisiae deletion strains, locus YNL183C, strain NPR1, active compounds read low 0.97 | S. cerevisiae deletion strains, locus YNL209W, strain ssb2, active compounds read low 0.971 | S. cerevisiae deletion strains, locus YNL233W, strain BNI4, active compounds read low 1.01 | S. cerevisiae deletion strains, locus YNL248C, strain rpa49, active compounds read low 0.975 | S. cerevisiae deletion strains, locus YNL250W, strain rad50, active compounds read low 1 | S. cerevisiae deletion strains, locus YNL271C, strain bni1, active compounds read low 1.02 | S. cerevisiae deletion strains, locus YNL298W, strain CLA4, active compounds read low 1.05 | S. cerevisiae deletion strains, locus YNL307C, strain MCK1, active compounds read low 1.02 | S. cerevisiae deletion strains, locus YNL322C, strain KRE1 (second series), active compounds read low 0.943 | S. cerevisiae deletion strains, locus YNL322C, strain KRE1, active compounds read low 1 | S. cerevisiae deletion strains, locus YNR049C, strain mso1, active compounds read low 0.958 | S. cerevisiae deletion strains, locus YNR052C, strain pop2, active compounds read low 1.01 | S. cerevisiae deletion strains, locus YOL012C, strain htz1 1.37 | S. cerevisiae deletion strains, locus YOL147C, strain pex11, active compounds read low 1.01 | S. cerevisiae deletion strains, locus YOR001W, strain rrp6, active compounds read low 0.983 | S. cerevisiae deletion strains, locus YOR061W, strain CKA2, active compounds read low 1.01 | S. cerevisiae deletion strains, locus YOR069W, strain VPS5, active compounds read low 1.01 | S. cerevisiae deletion strains, locus YOR070C, strain gyp1, active compounds read low 0.969 | S. cerevisiae deletion strains, locus YOR080W, strain dia2, active compounds read low 0.961 | S. cerevisiae deletion strains, locus YOR083W, strain WHI5, active compounds read low 0.952 | S. cerevisiae deletion strains, locus YOR106W, strain vam3, active compounds read low 0.942 | S. cerevisiae deletion strains, locus YOR136W, strain idh2, active compounds read low 1.02 | S. cerevisiae deletion strains, locus YOR144C, strain elg1, active compounds read low 1.01 | S. cerevisiae deletion strains, locus YOR184W, strain ser1, active compounds read low 1.03 | S. cerevisiae deletion strains, locus YOR231W, strain MKK1, active compounds read low 1.02 | S. cerevisiae deletion strains, locus YOR265W, strain rbl2, active compounds read low 0.971 | S. cerevisiae deletion strains, locus YOR270C, strain vph1, active compounds read low 0.931 | S. cerevisiae deletion strains, locus YOR290C, strain snf2, active compounds read low 0.916 | S. cerevisiae deletion strains, locus YOR316C, strain cot1, active compounds read low 1.01 | S. cerevisiae deletion strains, locus YPL051W, strain arl3, active compounds read low 0.973 | S. cerevisiae deletion strains, locus YPL055C, strain LGE1, active compounds read low 1.01 | S. cerevisiae deletion strains, locus YPL078C, strain atp4, active compounds read low 0.968 | S. cerevisiae deletion strains, locus YPL106C, strain sse1, active compounds read low 0.924 | S. cerevisiae deletion strains, locus YPL240C, strain hsp82, active compounds read low 0.983 | S. cerevisiae deletion strains, locus YPL241C, strain CIN2, active compounds read low 1 | S. cerevisiae deletion strains, locus YPL256C, strain CLN2, active compounds read low 1.01 | S. cerevisiae deletion strains, locus YPR119W, strain clb2, active compounds read low 1 | S. cerevisiae deletion strains, locus YPR141C, strain kar3, active compounds read low 1 | S. cerevisiae deletion strains, locus YPR163C, strain tif3, active compounds read low 1 | S. cerevisiae deletion strains, locus YPR167C, strain met16, active compounds read low 1.01 | S. cerevisiae deletion strains, strain wtn01, active compounds read low 0.993 | S. cerevisiae strains, strain wild type, active compounds read low 1
